Data as given in PubChem BioAssay (EPA / NIEHS).
Inconclusive results are not listed. Active and inactive are the calls of the source. The calls were made as follows, unless noted: active = hit-call score of the fitted dose curve at least 0.9, where 1 is the maximum; inactive = score below 0.9.

What was measured:
[1] = ATG_NFI_CIS: Attagene CIS-FACTORIAL HepG2 Assay for human Nuclear Factor I (NFI) (AID 2282989); details: HepG2 cis-regulatory reporter, NFI response element transcription; actives raise or lower the signal
How it was run: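 Transfected HepG2 liver cells, exposed 24 h, supplied total RNA for oligo(dT) reverse transcription and reporter-specific PCR. Labelled, HpaI-cut fragments were sized by capillary electrophoresis; DMSO set the baseline for bidirectional fitting.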

[2] = target: Myc proto-oncogene protein (Homo sapiens) (UniProt P01106); assay: ATG_Myc_CIS: Attagene CIS-FACTORIAL HepG2 Assay for human Myelocytomatosis (Myc) Proto-Oncogene Transcription Factor (AID 2282990); details: HepG2, Attagene cis-reporter transcription factor activity; actives raise or lower the signal
How it was run: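 Fluorescence intensity of reporter-specific cDNA fragments, separated by capillary electrophoresis, gives the signal. Transfected HepG2 cells carrying cis-promoter reporter constructs are incubated with compound for 24 h; DMSO serves as baseline.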

[3] = ATG_NF_kB_CIS: Attagene CIS-FACTORIAL HepG2 Assay for human Nuclear Factor Kappa B (NF-kB) (AID 2282991); details: HepG2 Attagene cis-factorial NF-kB reporter mRNA; actives raise or lower the signal
How it was run: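 Fluorescence of labelled RT-PCR products separated by capillary electrophoresis gives reporter mRNA levels from transfected HepG2 cells exposed 24 h; values are fitted in both directions relative to DMSO.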

[4] = ATG_NRF2_ARE_CIS: Attagene CIS-FACTORIAL HepG2 Assay for human Nuclear Factor Erythroid 2 Related Factor 2 (NFR2) response to Antioxidant Response Elements (ARE) (AID 2282992); details: HepG2 Attagene ARE/NRF2 reporter, transcription factor activity; actives raise or lower the signal
How it was run: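 HepG2 cells transiently transfected with multiplexed cis-element reporter constructs, 24 h after chemical dosing; reporter mRNA quantified by RT-PCR, fluorescent primer extension, HpaI digestion and capillary electrophoresis. Bidirectional fit relative to DMSO.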

[5] = ATG_Oct_MLP_CIS: Attagene CIS-FACTORIAL HepG2 Assay for human Octamer-Binding Transcription Factor (Oct) (AID 2282993); details: HepG2 Attagene cis-factorial Oct reporter, mRNA; actives raise or lower the signal
How it was run: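 Using HepG2 cells bearing transfected cis-reporter constructs, mRNA induction was read after 24 h by fluorescent RT-PCR and capillary electrophoresis, with DMSO defining baseline for gain- or loss-of-signal fits.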

[6] = target: Cellular tumor antigen p53 (Homo sapiens) (UniProt P04637); assay: ATG_p53_CIS: Attagene CIS-FACTORIAL HepG2 Assay for human p53 Transcription Factor (AID 2282994); details: HepG2 p53 cis-element reporter, Attagene mRNA; actives raise or lower the signal
How it was run: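 HepG2 cells transiently transfected with cis-regulated multiple reporter transcription units, dosed 24 h. Reporter mRNA measured by RT-PCR, 6-FAM primer extension, HpaI digestion and capillary electrophoresis; bidirectional fit relative to DMSO.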

[7] = BSK_3C_TissueFactor: BioMAP Diversity Plus: 3C Assay for Tissue Factor Biomarker Activity (AID 2282997); details: BioMAP 3C HUVEC, tissue factor biomarker readout; actives raise or lower the signal
How it was run: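 Human vascular primary cells (umbilical vein endothelium) received test chemical; Tissue Factor was determined by ELISA at 24 h, and both gain and loss of signal versus DMSO were fitted.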

[8] = BSK_3C_uPAR: BioMAP Diversity Plus: 3C Assay for Urokinase-type plasminogen activator receptor (uPAR) Biomarker Activity (AID 2282998); details: BioMAP 3C HUVEC, uPAR biomarker ELISA; actives raise or lower the signal
How it was run: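 In this endothelial cell-based assay, human umbilical vein primary cells were treated with chemicals and harvested at 24 h. uPAR was quantified using ELISA, with gains or losses fitted relative to DMSO controls.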

[9] = BSK_3C_VCAM1: BioMAP Diversity Plus: 3C Assay for Vascular cell adhesion molecule 1 (VCAM1) Biomarker Activity (AID 2282999); details: BioMAP 3C HUVEC, VCAM1 ELISA, cytokine-stimulated; actives raise or lower the signal
How it was run: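 Human umbilical vein endothelial cells (3C system), biomarker read by ELISA 24 h after dosing; bidirectional fit against DMSO baseline. Cytotoxicity tracked by SRB total-protein staining in parallel cultures at biomarker time.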

[10] = BSK_4H_Eotaxin3: BioMAP Diversity Plus: 4H Assay for Eotaxin 3 Biomarker Activity (AID 2283000); details: primary human endothelial cells (HUVEC); actives raise or lower the signal
How it was run: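 Readout is Eotaxin-3 (CCL26) level by ELISA in primary human umbilical vein endothelial cells harvested 24 h after chemical exposure; activity fitted in both directions against DMSO control.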

[11] = target: human Peroxisome Proliferator-activated Receptor delta (PPARd), PPARD (gene 5467) (UniProt Q03181); assay: ATG_PPARd_TRANS: Attagene TRANS-FACTORIAL HepG2 Assay for human Peroxisome Proliferator-activated Receptor delta (PPARd) (AID 2283002; active = hit-call score of the fitted dose curve at least 0.9, where 1 is the maximum)
How it was run: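 Fluorescence from capillary electrophoresis of labelled RT-PCR reporter fragments gives the signal; DMSO sets baseline. Cells: HepG2 transiently carrying GAL4-UAS reporter units plus chimeric nuclear receptor-Gal4 proteins, exposed to chemicals for 24 h.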

[12] = read-out: Intercellular Adhesion Molecule 1 (ICAM1), ICAM1 (gene 3383); assay: BSK_3C_ICAM1: BioMAP Diversity Plus: 3C Assay for Intercellular Adhesion Molecule 1 (ICAM1) Biomarker Activity (AID 2283003); details: primary human endothelial cells (HUVEC); actives raise or lower the signal
How it was run: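 Human vascular endothelial primary cells, 3C conditions, 24 h treatment. ICAM-1 by ELISA.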

[13] = BSK_3C_Proliferation: Cell Proliferation Assessment in the BioMAP Diversity Plus: 3C Assay (AID 2283006); details: primary human endothelial cells (HUVEC);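 as to AC50: potency may reflect either rise or fall in cell number versus DMSO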
How it was run: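 Proliferation of human vascular endothelial primary cells after 48 h dosing, quantified as SRB-stained protein at 560 nm relative to DMSO.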

[14] = target: Peroxisome proliferator-activated receptor gamma (Homo sapiens) (UniProt P37231); assay: ATG_PPARg_TRANS: Attagene TRANS-FACTORIAL HepG2 Assay for human Peroxisome Proliferator-activated Receptor-gamma (PPARg) (AID 2283007; active = hit-call score of the fitted dose curve at least 0.9, where 1 is the maximum)
How it was run: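 Twenty-four hours after chemical dosing of transiently transfected HepG2 cells, isolated RNA was converted to cDNA, reporter sequences amplified and 6-FAM-labelled, then HpaI-digested and analysed by capillary electrophoresis. Signal increase against DMSO was fitted.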

[15] = target: Nuclear receptor subfamily 1 group I member 2 (Homo sapiens) (UniProt O75469); assay: ATG_PXR_TRANS: Attagene TRANS-FACTORIAL HepG2 Assay for human Pregnane X Receptor (PXR) (AID 2283008; active = hit-call score of the fitted dose curve at least 0.9, where 1 is the maximum)
How it was run: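 HepG2 cells transiently transfected with GAL4-UAS reporter units and PXR-Gal4 chimera, exposed 24 h. Reporter mRNA quantified by RT-PCR, fluorescent labelling, HpaI digestion and capillary electrophoresis; gain of signal vs DMSO.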

[16] = target: human Retinoic Acid Receptor gamma (RARg), RARG (gene 5916) (UniProt P13631); assay: ATG_RARg_TRANS: Attagene TRANS-FACTORIAL HepG2 Assay for human Retinoic Acid Receptor gamma (RARg) (AID 2283009; active = hit-call score of the fitted dose curve at least 0.9, where 1 is the maximum)
How it was run: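 HepG2, RARg-GAL4 TRANS system, 24 h exposure; reporter mRNA by RT-PCR + CE fluorescence; increase over DMSO.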

[17] = target: human Retinoic Acid Receptor beta (RARb), RARB (gene 5915) (UniProt P10826); assay: ATG_RARb_TRANS: Attagene TRANS-FACTORIAL HepG2 Assay for human Retinoic Acid Receptor beta (AID 2283004; active = hit-call score of the fitted dose curve at least 0.9, where 1 is the maximum)
How it was run: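 Readout is reporter mRNA induction: RNA reverse-transcribed, PCR-amplified, FAM-labelled, HpaI-cut and resolved by capillary electrophoresis. Transiently transfected HepG2 cells carrying exogenous NR–Gal4 chimeras were dosed for 24 h; activity fitted upward relative to DMSO.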

[18] = target: Retinoic acid receptor alpha (Homo sapiens) (UniProt P10276); assay: ATG_RARa_TRANS: Attagene TRANS-FACTORIAL HepG2 Assay for human Retinoic Acid Receptor alpha (RARa) (AID 2283005; active = hit-call score of the fitted dose curve at least 0.9, where 1 is the maximum)
How it was run: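 HepG2 transiently transfected with multiplex GAL4-UAS reporter units including a human RARa–GAL4 chimera; 24 h compound exposure. Reporter mRNA quantified by RT-PCR, 6-FAM labeling and capillary electrophoresis; gain of signal versus DMSO.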

[19] = target: human RAR-related Orphan Receptor beta (RORb), RORB (gene 6096) (UniProt Q92753); assay: ATG_RORb_TRANS: Attagene TRANS-FACTORIAL HepG2 Assay for human RAR-related Orphan Receptor beta (RORb) (AID 2283010; active = hit-call score of the fitted dose curve at least 0.9, where 1 is the maximum)
How it was run: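 In this TRANS-format test, human HepG2 cells express chimeric NR-Gal4 fusion proteins driving GAL4-UAS reporters. After 24 h dosing, reporter transcripts are measured by fluorescent RT-PCR/capillary electrophoresis, with DMSO as negative control.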

[20] = target: human Peroxisome Proliferator-activated Receptor alpha (PPARa), PPARA (gene 5465) (UniProt Q07869); assay: ATG_PPARa_TRANS: Attagene TRANS-FACTORIAL HepG2 Assay for human Peroxisome Proliferator-activated Receptor alpha (PPARa) (AID 2283001; active = hit-call score of the fitted dose curve at least 0.9, where 1 is the maximum)
How it was run: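 Measures transcriptional activity of an exogenous chimeric PPARa-Gal4 protein in transiently transfected HepG2 cells after 24 h dosing. Reporter mRNA quantified via RT-PCR and capillary electrophoresis; DMSO served as negative control.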

Measured: AC50

Chain of human Retinoic Acid Receptor gamma (RARg), RARG (gene 5916) (P13631 whole entry, looked up, the tested form may be a part): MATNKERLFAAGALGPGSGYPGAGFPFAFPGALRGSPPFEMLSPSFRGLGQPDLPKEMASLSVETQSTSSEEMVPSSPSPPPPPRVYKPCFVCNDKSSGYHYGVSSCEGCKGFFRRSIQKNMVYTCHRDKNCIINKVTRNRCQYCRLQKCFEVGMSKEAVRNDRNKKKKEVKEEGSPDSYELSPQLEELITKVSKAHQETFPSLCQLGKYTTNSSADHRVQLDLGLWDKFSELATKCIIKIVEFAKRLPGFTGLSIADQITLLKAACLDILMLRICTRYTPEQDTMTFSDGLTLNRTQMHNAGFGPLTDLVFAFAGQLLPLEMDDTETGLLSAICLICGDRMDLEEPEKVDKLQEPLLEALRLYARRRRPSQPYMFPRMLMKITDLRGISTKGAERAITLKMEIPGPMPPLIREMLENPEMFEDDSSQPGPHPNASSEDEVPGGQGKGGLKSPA
Chain of Nuclear receptor subfamily 1 group I member 2 (Homo sapiens) (O75469 whole entry, looked up, the tested form may be a part): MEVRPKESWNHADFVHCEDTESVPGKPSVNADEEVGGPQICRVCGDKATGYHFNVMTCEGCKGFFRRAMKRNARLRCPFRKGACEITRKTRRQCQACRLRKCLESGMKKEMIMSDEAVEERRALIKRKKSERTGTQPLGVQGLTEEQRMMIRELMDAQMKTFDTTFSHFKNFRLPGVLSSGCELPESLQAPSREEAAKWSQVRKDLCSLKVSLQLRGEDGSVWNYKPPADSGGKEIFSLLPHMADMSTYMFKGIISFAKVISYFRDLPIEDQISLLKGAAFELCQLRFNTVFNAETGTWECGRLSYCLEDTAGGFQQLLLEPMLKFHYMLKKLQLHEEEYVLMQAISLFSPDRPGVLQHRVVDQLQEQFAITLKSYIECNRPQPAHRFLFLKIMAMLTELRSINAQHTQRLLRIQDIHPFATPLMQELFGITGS
Chain of Peroxisome proliferator-activated receptor gamma (Homo sapiens) (P37231 whole entry, looked up): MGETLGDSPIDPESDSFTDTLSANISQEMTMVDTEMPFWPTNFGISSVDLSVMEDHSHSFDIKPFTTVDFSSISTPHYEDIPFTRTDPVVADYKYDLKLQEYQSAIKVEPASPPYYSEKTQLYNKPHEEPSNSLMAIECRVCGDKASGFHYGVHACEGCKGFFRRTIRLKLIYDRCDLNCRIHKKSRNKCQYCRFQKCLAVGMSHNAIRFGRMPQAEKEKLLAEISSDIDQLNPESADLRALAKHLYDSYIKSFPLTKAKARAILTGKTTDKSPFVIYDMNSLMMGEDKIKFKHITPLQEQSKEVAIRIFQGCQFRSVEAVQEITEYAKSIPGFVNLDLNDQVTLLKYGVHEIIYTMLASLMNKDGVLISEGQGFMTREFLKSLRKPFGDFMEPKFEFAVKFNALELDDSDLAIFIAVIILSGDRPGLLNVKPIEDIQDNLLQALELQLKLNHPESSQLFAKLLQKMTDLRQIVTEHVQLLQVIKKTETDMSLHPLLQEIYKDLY
Chain of Myc proto-oncogene protein (Homo sapiens) (P01106 whole entry, looked up, the tested form may be a part): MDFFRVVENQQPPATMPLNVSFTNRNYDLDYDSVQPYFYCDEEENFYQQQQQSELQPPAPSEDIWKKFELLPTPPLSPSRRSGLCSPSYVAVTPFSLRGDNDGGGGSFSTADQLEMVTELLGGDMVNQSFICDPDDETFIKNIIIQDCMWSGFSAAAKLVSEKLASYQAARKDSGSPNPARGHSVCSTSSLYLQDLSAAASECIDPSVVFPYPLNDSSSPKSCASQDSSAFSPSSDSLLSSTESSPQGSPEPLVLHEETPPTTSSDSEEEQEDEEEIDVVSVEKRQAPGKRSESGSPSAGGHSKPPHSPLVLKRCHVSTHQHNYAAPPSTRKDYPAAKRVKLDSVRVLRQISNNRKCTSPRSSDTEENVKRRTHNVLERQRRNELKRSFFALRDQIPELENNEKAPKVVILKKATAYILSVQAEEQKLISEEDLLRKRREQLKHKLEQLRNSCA
Chain of Cellular tumor antigen p53 (Homo sapiens) (P04637 whole entry, looked up): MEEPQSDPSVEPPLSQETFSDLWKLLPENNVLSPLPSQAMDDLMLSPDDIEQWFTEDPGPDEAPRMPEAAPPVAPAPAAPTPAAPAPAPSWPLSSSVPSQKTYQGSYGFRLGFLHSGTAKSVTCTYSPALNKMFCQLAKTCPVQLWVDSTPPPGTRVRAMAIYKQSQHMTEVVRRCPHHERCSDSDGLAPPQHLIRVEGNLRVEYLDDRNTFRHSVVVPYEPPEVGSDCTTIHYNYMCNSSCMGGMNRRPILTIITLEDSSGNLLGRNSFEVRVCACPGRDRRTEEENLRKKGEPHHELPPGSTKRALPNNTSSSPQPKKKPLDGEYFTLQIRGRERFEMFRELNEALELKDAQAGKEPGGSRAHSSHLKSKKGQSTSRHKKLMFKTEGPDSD
Chain of human Peroxisome Proliferator-activated Receptor delta (PPARd), PPARD (gene 5467) (Q03181 whole entry, looked up, the tested form may be a part): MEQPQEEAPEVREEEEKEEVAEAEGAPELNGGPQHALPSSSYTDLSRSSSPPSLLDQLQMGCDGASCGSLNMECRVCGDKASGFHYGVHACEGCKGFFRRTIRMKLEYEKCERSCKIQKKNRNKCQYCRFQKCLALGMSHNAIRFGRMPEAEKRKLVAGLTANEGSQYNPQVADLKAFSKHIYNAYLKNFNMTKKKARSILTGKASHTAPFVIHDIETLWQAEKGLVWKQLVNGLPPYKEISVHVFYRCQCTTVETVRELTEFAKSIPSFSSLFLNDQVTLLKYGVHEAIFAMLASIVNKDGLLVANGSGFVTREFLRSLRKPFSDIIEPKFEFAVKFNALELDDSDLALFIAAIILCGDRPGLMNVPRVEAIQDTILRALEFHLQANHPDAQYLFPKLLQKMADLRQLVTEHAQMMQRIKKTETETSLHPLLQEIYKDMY
Chain of human Retinoic Acid Receptor beta (RARb), RARB (gene 5915) (P10826 whole entry, looked up, the tested form may be a part): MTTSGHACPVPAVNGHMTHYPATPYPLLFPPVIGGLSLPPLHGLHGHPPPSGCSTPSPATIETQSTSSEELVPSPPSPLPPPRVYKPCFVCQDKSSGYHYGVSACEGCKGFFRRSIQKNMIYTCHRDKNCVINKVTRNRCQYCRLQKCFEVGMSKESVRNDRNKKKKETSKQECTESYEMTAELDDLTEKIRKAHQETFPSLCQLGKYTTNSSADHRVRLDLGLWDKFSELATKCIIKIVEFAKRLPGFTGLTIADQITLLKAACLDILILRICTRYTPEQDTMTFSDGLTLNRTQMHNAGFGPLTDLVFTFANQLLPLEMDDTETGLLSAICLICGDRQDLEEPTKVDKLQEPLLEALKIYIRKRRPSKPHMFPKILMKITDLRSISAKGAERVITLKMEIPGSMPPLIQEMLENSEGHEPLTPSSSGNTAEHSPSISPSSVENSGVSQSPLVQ
Chain of human Peroxisome Proliferator-activated Receptor alpha (PPARa), PPARA (gene 5465) (Q07869 whole entry, looked up, the tested form may be a part): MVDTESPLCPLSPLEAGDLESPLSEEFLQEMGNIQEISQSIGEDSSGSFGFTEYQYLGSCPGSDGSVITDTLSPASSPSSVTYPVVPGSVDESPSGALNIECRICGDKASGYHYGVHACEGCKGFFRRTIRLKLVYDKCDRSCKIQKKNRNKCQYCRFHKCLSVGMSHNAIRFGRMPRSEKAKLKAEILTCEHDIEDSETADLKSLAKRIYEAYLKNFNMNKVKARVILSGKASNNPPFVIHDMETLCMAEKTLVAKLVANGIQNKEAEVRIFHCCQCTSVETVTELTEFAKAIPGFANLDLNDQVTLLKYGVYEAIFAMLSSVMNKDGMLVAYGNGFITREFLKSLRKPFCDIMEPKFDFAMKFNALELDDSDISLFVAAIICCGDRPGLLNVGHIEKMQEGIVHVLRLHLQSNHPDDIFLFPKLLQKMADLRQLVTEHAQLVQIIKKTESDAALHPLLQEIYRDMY
Chain of Retinoic acid receptor alpha (Homo sapiens) (P10276 whole entry, looked up, the tested form may be a part): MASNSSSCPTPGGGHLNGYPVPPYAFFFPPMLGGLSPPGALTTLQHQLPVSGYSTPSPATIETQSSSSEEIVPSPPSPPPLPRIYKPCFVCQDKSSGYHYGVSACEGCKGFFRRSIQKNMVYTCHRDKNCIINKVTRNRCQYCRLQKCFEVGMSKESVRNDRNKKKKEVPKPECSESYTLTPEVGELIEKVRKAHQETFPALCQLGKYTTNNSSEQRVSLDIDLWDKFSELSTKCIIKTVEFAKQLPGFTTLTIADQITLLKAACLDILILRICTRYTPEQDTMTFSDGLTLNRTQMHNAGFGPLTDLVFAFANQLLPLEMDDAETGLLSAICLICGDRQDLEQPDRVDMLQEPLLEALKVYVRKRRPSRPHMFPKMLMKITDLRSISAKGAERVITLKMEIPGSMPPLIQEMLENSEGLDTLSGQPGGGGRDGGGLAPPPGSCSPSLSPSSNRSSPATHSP
Chain of human RAR-related Orphan Receptor beta (RORb), RORB (gene 6096) (Q92753 whole entry, looked up, the tested form may be a part): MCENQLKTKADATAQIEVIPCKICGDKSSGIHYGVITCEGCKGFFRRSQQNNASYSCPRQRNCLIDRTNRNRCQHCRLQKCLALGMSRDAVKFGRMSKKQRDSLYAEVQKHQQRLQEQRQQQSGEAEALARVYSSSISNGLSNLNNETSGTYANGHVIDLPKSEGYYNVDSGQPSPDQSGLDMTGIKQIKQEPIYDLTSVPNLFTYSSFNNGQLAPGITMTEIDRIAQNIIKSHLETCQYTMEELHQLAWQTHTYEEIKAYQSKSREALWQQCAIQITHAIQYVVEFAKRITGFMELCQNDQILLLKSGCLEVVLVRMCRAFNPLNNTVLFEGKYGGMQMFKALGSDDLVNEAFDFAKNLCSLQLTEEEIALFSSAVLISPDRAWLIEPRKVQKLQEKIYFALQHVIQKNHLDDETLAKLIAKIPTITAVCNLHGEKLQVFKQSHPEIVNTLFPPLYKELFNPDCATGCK

Clc1ccc(C(c2ccc(Cl)cc2)C(Cl)(Cl)Cl)cc1
active: [1] 42.1 µM | [4] 36.4 µM | [7] 27.7 µM | [8] 15.2 µM | [9] 27.5 µM | [10] 30.1 µM | [12] 34.7 µM | [13] 20.1 µM
inactive: [2] | [3] | [5] | [6] | [11] | [14]

ClCCOCCCl
not listed: [17] | [18] | [19] | [20]
inactive: all other assays above

N#CC(Br)(Br)C(N)=O
active: [3] 157 µM | [4] 100 µM
not listed: [14] | [20]
inactive: all other assays above

CC(C)(C)C(O)(CCc1ccc(Cl)cc1)Cn1cncn1 (configuration not stated)
active: [4] 88.8 µM | [15] 0.977 µM
not listed: [17] | [18] | [19] | [20]
inactive: all other assays above

Clc1ccc(C(c2ccc(Cl)cc2)C(Cl)Cl)cc1
inactive: [3] | [6] | [20] | [14]
active: [1] 60.5 µM | [2] 44.6 µM | [4] 51.1 µM | [5] 49.7 µM | [7] 32.2 µM | [8] 14.1 µM | [9] 31.4 µM | [10] 28.7 µM | [12] 37.9 µM | [13] 15.3 µM | [15] 7.96 µM

OCCCBr
not listed: [14] | [16] | [17] | [18] | [19] | [20]
inactive: all other assays above

CCN(CC)N=O
not listed: [14] | [15] | [16] | [17] | [18] | [19] | [20]
inactive: all other assays above

Oc1ccc2ccc3cccc4ccc1c2c34
active: [7] 32.6 µM | [8] 22.3 µM | [9] 35.4 µM | [10] 28.6 µM | [12] 31.8 µM | [13] 24.6 µM | [15] 33.4 µM
not listed: [14] | [18] | [19] | [20]
inactive: all other assays above
